NADH enzymes = inhibitors of enzymes used to reach an NAD/NADH endpoint | hit rate 0.02% among 65,000 | IC50, µM (series often up to 10 µM), inactives show top-dose inhibition | coupled PK/LDH NADH assays, four targets;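 active = single-dose screening hits from any of four coupled enzyme assays that gave an IC50 when retested across doses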;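 also: the DPM-DC format reads NADH fluorescence rather than 340 nm absorbance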
Abs 340nm = compounds absorbing at 340 nm. compound absorbance at 340 nm, fold over control. fold change at 10 µM. 65,000 tested, under 10 active. AID 708;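 active = at 10 µM dose, initial 340 nm absorbance at least 2 fold that of control wells; inactive = change under 2 fold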;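 also: initial absorbance extrapolated from kinetic A340 decline of NADH oxidation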
Spn DPM-DC inh = S. pneumoniae DPM-DC inhibition; AID 556; hit rate 0.49% among 65,000; purified DPM-DC, PK/LDH coupled NADH fluorescence; calls only at 10 µM;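 active = the 320 compounds with the highest percent inhibition in the single-dose primary screen, excluding strongly autofluorescent ones, cut at about 32% in these data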;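 also: kinetic rate of NADH fluorescence loss reporting ADP formed by the decarboxylase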
Fluor 339 460 = intrinsic fluorescence of library compounds, ex339/em460 – biochemical, MLSMR library, data from DPM-DC assay, artefact control, profiling panel | compound autofluorescence, ex339/em460 nm, NADH buffer; active compounds read high; 1 = no-compound wells, NADH background | fluorescence fold increase at 10 µM | hit rate 5.5% among 65,000 | AID 709;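 active = at 10 µM, mean starting fluorescence two-fold or more over control wells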;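 also: signal is the first read of a kinetic run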
PMK inhibit = inhibitors of Streptococcus pneumoniae phosphomevalonate kinase. purified PMK, PK/LDH-coupled NADH absorbance 340 nm. inhibition, % at 10 µM. hit rate 0.49% among 65,000. AID 539;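 active = top-ranked compounds by inhibition in the single 10 µM screen, taking a fixed number of the strongest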;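 also: 0% = full reaction with DMSO carrier and 100% = background rate without enzyme reaction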
MK inhibit = inhibitors of Streptococcus pneumoniae mevalonate kinase; purified MK, PK/LDH-coupled NADH absorbance 340 nm; inhibition, % at 10 µM; hit rate 0.48% among 65,000; AID 555;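 active = ranked among the strongest by inhibition in the single 10 µM screen, a fixed top-ranked set picked for dose follow-up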
* hit, by the source's call; i = inactive; . = no result shown; + = active, no number; [ ] = another dose, or the depositor's remark. A selection: hits, their analogues and other compounds. The true share with any hit is near 6.3%.

SMILES | NADH enzymes | Abs 340nm | Spn DPM-DC inh | Fluor 339 460 | PMK inhibit | MK inhibit
CCCCC(CC)Cn1c2nc3ccccc3nc2c2c(=N)oc(C)nc21 (stereo not drawn) | 8% | 1.1 | . | 2.4* | 0 | 25
COc1ccc2[nH]c(=O)c(CN(C(C)=O)C3CCCCC3)cc2c1 | 0% | 1.1 | . | 3.5* | 0 | 0
COc1ccc(CCC(=O)NC2=NCCS2)cc1OC | 4% | 1 | i | 0.98 | 12 | 0
C=CCn1c(NC(=O)c2ccc(Br)o2)c(C(=O)OCC)sc1=S | 10% | 1.1 | i | 1.1 | 8 | 20
CC(=O)Nc1cccc(NC(=O)c2c(-c3ccccc3Cl)noc2C)c1 | 4% | 1 | i | 1 | 4 | 7
O=C(NCc1ccccn1)C1CCCN(S(=O)(=O)c2cccc3nsnc23)C1 (stereo not drawn) | 5% | 1 | i | 1.1 | 11 | 3
Cc1ccc2cc(CN(CC3CCCO3)S(=O)(=O)c3cccc4nsnc34)c(=O)[nH]c2c1 (stereo not drawn) | 5% | 1.1 | i | 1 | 3 | 8
CN(CC1CCCO1)S(=O)(=O)c1ccc(C(=O)Nc2nc3cc4c(cc3s2)OCO4)cc1 (stereo not drawn) | 6% | 1.1 | i | 1.5 | 13 | 6
COC(=O)c1nonc1NCn1nnc2ccccc21 | 12% | 0.98 | i | 1.1 | 29* | 7
COc1ccc(Oc2coc3c(CN(C)C)c(O)ccc3c2=O)cc1 | 14% | 1.2 | . | 2.3* | 19 | 9
COc1ccc2[nH]c(=O)c(CN(CCO)C(=O)c3ccccc3F)cc2c1 | 11% | 1 | i | 2.9* | 9 | 9
Cc1cc(NCc2ccco2)nc2cc(O)ccc12 | 2% | 1.1 | . | 2.1* | 0 | 3
OCCNc1ncnc2c1c(-c1ccccc1)c(-c1ccccc1)n2Cc1ccco1 | 6% | 0.99 | + | 1.4 | 5 | 0
Cc1cccc(S(=O)(=O)C(C#N)c2nc3ccccc3nc2N2CCCC2)c1 (stereo not drawn) | 6% | 1.1 | . | 3.9* | 12 | 0
CC(CN1CCCCC1)OC(=O)c1ccc(Cl)cc1 (stereo not drawn) | 3% | 1 | i | 1.1 | 1 | 9
CCN(CC)c1ccc(NC(=O)CSc2nnc(N)s2)cc1C | 4% | 1 | i | 1.1 | 8 | 5
CCOC(=O)N1CCN(c2ncnc3c2[nH]c2ccc(OC)cc23)CC1 | 1% | 1 | . | 2.5* | 5 | 2
CCOC(=O)CSC1=C(C#N)C(=O)NC2(CCCCC2)S1 | 2% | 1.1 | i | 1 | 6 | 14
CCOc1ccccc1-c1nc(C(N)=O)c2[nH]c(=O)n(-c3cccc(C)c3)c2n1 | 10% | 1.1 | i | 2.5* | 10 | 0
COc1cccc2cc(C(=O)NCC3CCCO3)c(=O)oc12 (stereo not drawn) | 12% | 1.1 | i | 1.4 | 6 | 9
O=C1c2ccccc2C(=O)N1CSc1ncccn1 | 6% | 1.1 | i | 1.1 | 10 | 7
COc1ccc2cc3cc(C(=O)NCCN4CCN(Cc5ccccc5)CC4)oc3nc2c1 | 8% | 1.1 | . | 5.2* | 12 | 3
CCOC(=O)c1[nH]c(C)c(C(=O)OCC)c1C | 0% | 1 | i | 1.1 | 0 | 0
CCc1c(C#N)c(SCc2c(C)noc2C)nc2c1C(=O)CC(C)(C)C2 | 5% | 1 | i | 1.1 | 13 | 1
CC(C)=CCCC(C)N(C=O)C(C)CCC=C(C)C (stereo not drawn) | 2% | 1 | i | 1 | 0 | 2
SMILES | NADH enzymes | Abs 340nm | Spn DPM-DC inh | Fluor 339 460 | PMK inhibit | MK inhibit
COc1ccccc1-n1c(SCC(=O)N2CCCCC2)nnc1-c1ccccc1O | 11% | 1 | i | 1 | 27* | 5
O=C(Cn1c(=O)oc2ccccc21)N1CCCCC1 | 3% | 1 | i | 1.1 | 0 | 8
CCOC(=O)C1CCCN(C(=O)c2ccc(OCC)cc2)C1 (stereo not drawn) | 12% | 0.94 | i | 1.1 | 14 | 0
CC[C@@H](C)[C@H](NC(=O)C1CCN(C(=O)[C@@H](NS(=O)(=O)c2ccc(C)cc2)C(C)C)CC1)C(=O)O | 2% | 1 | i | 1.1 | 0 | 6
COC(=O)C1C(=O)c2c(n[nH]c2C)CC1(C)C (stereo not drawn) | 3% | 1 | i | 1.1 | 1 | 5
COC(=O)c1[nH]c2ccccc2c1NC(=O)Oc1ccccc1 | 10% | 1.1 | i | 2.3* | 5 | 7
O=C(c1ccco1)N1CCN(C(=O)c2cc(-c3ccncc3)nc3ccc(Br)cc23)CC1 | 4% | 1.1 | i | 1.1 | 5 | 4
CCn1c(=O)cc(SCC(=O)N2CCN(c3ccccc3OC)CC2)c2ccccc21 | 5% | 1 | i | 1.2 | 11 | 5
C#CCOc1ccc2c(C)cc(=O)oc2c1 | 8% | 1 | . | 3.9* | 7 | 8
Cc1c(Cc2ccccc2)c(=O)oc2c(C)c(OCc3nn[nH]n3)ccc12 | 9% | 1.1 | . | 3.9* | 12 | 5
CCOC(=O)C1=C(C)N=C2SC(C)C(=O)N2C1c1ccc(OCC)c(OCC)c1 (stereo not drawn) | 6% | 1 | i | 1 | 14 | 1
CC(C)C(=O)Nc1cccc(NC(=O)CCN2C(=O)c3ccccc3S2(=O)=O)c1 | 6% | 1 | i | 1 | 8 | 9
COc1cc(OC)cc(C(=O)N2c3ccc(F)cc3CCC2C)c1 (stereo not drawn) | 3% | 0.99 | i | 1 | 13 | 0
CCCc1cc(=O)oc2cc(Oc3ncccn3)ccc12 | 16% | 1.1 | i | 3.4* | 18 | 7
COC(=O)c1cc2c(=O)n3ccccc3nc2n(C)c1=N | 5% | 1 | . | 3.8* | 8 | 1
CCCN1C(=O)c2ccccc2NC1c1ccc(OC)cc1O (stereo not drawn) | 9% | 1 | . | 5* | 13 | 5
N#Cc1c(N)oc(-c2ccco2)c1-c1ccco1 | 5% | 1.1 | . | 2.1* | 10 | 0
COc1ccc(OC)c(N=c2oc3cc(O)ccc3cc2C(N)=O)c1 | 7% | 1.1 | . | 3.3* | 4 | 9
Cc1csc2nc3ccccc3c(=O)n12 | 6% | 1 | i | 2* | 4 | 5
CN(c1ccccc1C(=O)NCC1CCCO1)S(C)(=O)=O (stereo not drawn) | 5% | 1 | i | 1.2 | 7 | 6
CN1CCN(C(=O)Nc2cccc3ccccc23)CC1 | 1% | 1 | . | 2.1* | 0 | 1
CN(C)CCNc1oc(-c2ccccc2F)nc1C#N | 4% | 1 | . | 2.5* | 13 | 4
S=C(NCC1CCCO1)n1nnc2ccccc21 (stereo not drawn) | 2% | 1 | i | 1.1 | 2 | 6
CC(=O)OC1=C(C#N)Cn2ccc3cccc1c32 | 7% | 1.1 | . | 3.9* | 5 | 9
CN(C)c1ccc(-c2noc(-c3ccccc3O)n2)cc1 | 8% | 1 | . | 5.3* | 8 | 8
COc1ccc2cc3cc(C(=O)NCCc4ccc(OC)c(OC)c4)oc3nc2c1 | 6% | 1.1 | . | 4.6* | 10 | 1

Screens from PubChem.
